Shown are actives, neighbours in structure and some others; about 27% of the full set was active somewhere.
sEH act: increases human soluble epoxide hydrolase activity | purified human sEH enzymatic activity, activator screen | activation, % at 2 µM | actives 0.04% (n = 91,000); in the data active = activation above about 37%
Target sequence (P34913 whole entry, looked up): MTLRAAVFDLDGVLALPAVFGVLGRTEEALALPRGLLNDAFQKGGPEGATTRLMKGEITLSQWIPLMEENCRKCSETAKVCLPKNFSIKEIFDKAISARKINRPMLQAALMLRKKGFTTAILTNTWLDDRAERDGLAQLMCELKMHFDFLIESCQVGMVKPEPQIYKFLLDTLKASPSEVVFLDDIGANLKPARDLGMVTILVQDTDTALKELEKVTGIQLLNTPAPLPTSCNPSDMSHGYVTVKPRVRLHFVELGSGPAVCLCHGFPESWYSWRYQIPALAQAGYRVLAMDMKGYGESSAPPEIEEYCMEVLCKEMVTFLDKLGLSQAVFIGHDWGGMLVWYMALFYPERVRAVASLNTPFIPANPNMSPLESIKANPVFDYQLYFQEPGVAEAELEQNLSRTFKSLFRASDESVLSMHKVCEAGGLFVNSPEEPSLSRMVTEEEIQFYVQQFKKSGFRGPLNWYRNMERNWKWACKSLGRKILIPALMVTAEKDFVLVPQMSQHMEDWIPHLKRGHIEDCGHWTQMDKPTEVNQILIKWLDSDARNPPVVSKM
CYP2C9 inh: human CYP2C9 inhibition; P11712; CYP2C9 Supersomes, luciferin-H conversion, luminescence; inhibition, % at 5 µM; actives 20% (n = 96,000);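 active = blocking of liver enzyme CYP2C9 beyond about 50% at 5 µM, limit read from the data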
CYP2C19 act: activators of human cytochrome P450 2C19 | 96,000 tested, under 10 active | recombinant CYP2C19, luciferin-H EGE luminescence; active compounds read high; 0 = fully inhibited enzyme, 1 = untreated enzyme | activation factor at 5 µM | AID 1025 | P33261;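 active = activation factor of at least 2 at 5 µM in the primary screen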;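 also: 0 = wells with 2.5 mM tranylcypromine and 1 = vehicle-only wells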
CYP2C19 inh: blocks human cytochrome P450 2C19 | P33261 | actives 21% (n = 96,000) | CYP2C19 Supersomes, luciferin-H EGE luminescence, 30 min | inhibition, % at 5 µM;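 active = CYP2C19 inhibition above a set limit at 5 µM in the primary screen, cut at about 50% in these data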;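 also: plate controls were negative control wells for no effect and 2.5 mM tranylcypromine positive control for full effect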
CYP2C9 activ: activators of human CYP2C9 | activation factor at 5 µM | P11712 | actives 1.4% (n = 96,000) | recombinant CYP2C9, luciferin-H conversion, luminescence; active compounds read high; factor 1 = untreated enzyme, 0 = blocked;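 active = activation factor of 2 or more for CYP2C9 at a 5 µM dose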;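 also: 0 = sulfaphenazole-blocked wells and 1 = vehicle-only wells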
sEH inh: soluble epoxide hydrolase (human) inhibition; P34913; recombinant human sEH enzymatic activity assay; inhibition, % at 2 µM; actives 0.34% (n = 91,000); in the data active = inhibition above about 80%
* marks the source's active call; other numbers are inactive results; · = not tested or not shown.

SMILES | sEH act | CYP2C9 inh | CYP2C19 act | CYP2C19 inh | CYP2C9 activ | sEH inh
CS(=O)(=O)N(Cc1ccccc1)c1ccc(C(=O)NCc2ccccc2)cc1 | -4 | 53* | 0.4 | 62* | 0.5 | 6
O=C(Cn1nc(C(F)F)cc1C(F)F)NNC(=S)Nc1ccc(Cl)cc1 | -2 | 71* | 0.6 | 45 | 0.3 | 2
COc1ccc(OC)c(-n2nnnc2SCC(=O)Nc2nc(C)c(C)s2)c1 | -5 | 7 | 0.7 | 31 | 0.9 | 2
COCCN1C(=O)c2oc3cc(C)c(C)cc3c(=O)c2C1c1ccc(O)cc1 (stereo unspecified) | -5 | · | · | · | · | 2
CC1(C)CN=C(N2CCN(C3=NCC(C)(C)S3)CC2)S1 | · | 4 | 0.9 | 9 | 1 | ·
CCC(C)(C)n1nnnc1C(c1ccccn1)N1CCN(c2cccc(OC)c2)CC1 (stereo unspecified) | 1 | · | · | · | · | 4
COCCN1Cc2cccc(C(=O)Nc3ccc(C)c(C)c3)c2C1=O | 6 | 41 | 1 | 3 | 0.6 | -5
CC1CCN(S(=O)(=O)c2ccc(NC(=O)Cn3nnc(-c4ccccc4F)n3)cc2)CC1 | -37 | 80* | 0.6 | 39 | 0.2 | 36
Cc1ccc(C(=O)N2CCN(c3ccccc3)CC2)cc1S(=O)(=O)N1CCCC1 | · | 84* | 0.2 | 78* | 0.2 | ·
CCCCCCn1c(CN2CCCCC2C)nc2c1c(=O)n(C)c(=O)n2C (stereo unspecified) | 6 | · | · | · | · | -3
CCc1ccc(CC)c(S(=O)(=O)Nc2ccc(C(=O)O)c(O)c2)c1 | -4 | 83* | 0.9 | 8 | 0.2 | 6
COn1c(SCc2cccc(Cl)c2)nc2ccccc2c1=O | -9 | 25 | 0.7 | 30 | 0.8 | 11
COC(=O)CSc1nnc(-c2ccc(S(=O)(=O)N3CCCCC3)cc2)o1 | -3 | 64* | 0.6 | 38 | 0.4 | 3
CNC(=O)Nc1ccc(Cl)cc1 | -20 | -2 | 0.9 | 13 | 1 | 23
CC1Cc2ccccc2N1C(=O)CSc1ccccc1 (stereo unspecified) | -2 | -4 | 0 | 96* | 1 | 4
CC(=O)NS(=O)(=O)c1ccc(NS(=O)(=O)c2ccc(F)cc2)cc1 | 0 | 59* | 1 | 3 | 0.4 | -1
Cc1ccc(C(=O)NCC(C)(C)O)cc1 | 3 | · | · | · | · | -8
COC(=O)CSc1nc2c(c(-c3ccc(C)o3)c1C#N)CCCC2 | 8 | -66 | 0.6 | 35 | 1.7 | -7
Cc1ccc2nc(NC(=O)COC(=O)c3ccco3)sc2c1 | 7 | 5 | 1 | -2 | 0.9 | -9
Cc1ccc(OCCN2C(=O)c3ccccc3C2=O)cc1 | 10 | 38 | 0.2 | 81* | 0.6 | -10
CCN(CC)S(=O)(=O)c1ccc(C)c(NC(=O)COC(=O)c2ccc(C)c(S(=O)(=O)N3CCOCC3)c2)c1 | -4 | 96* | 0.1 | 92* | 0 | 5
Cc1ccc(N(CC(=O)NCc2ccco2)C(=O)CCC(=O)Nc2ccccn2)cc1C | -6 | 30 | 0 | 96* | 0.7 | 4
CC(C)(C)C(=O)CN1CCN(C2c3ccccc3-c3ccccc32)CC1 | 4 | 9 | 0.6 | 40 | 0.9 | -2
Cc1cc(OCC(=O)Nc2ccc3c(c2)OCCO3)ccc1Cl | · | 15 | 0.8 | 17 | 0.9 | ·
COCCCNC(=O)c1cccc(OC)c1OC | -6 | -8 | 0.4 | 56* | 1.1 | 5
SMILES | sEH act | CYP2C9 inh | CYP2C19 act | CYP2C19 inh | CYP2C9 activ | sEH inh
Cc1nnc(SCC(=O)NC(C)c2ccccc2)[nH]c1=O (stereo unspecified) | · | 4 | 1 | -3 | 1 | ·
COC(=O)C1=C(C)NC(=O)C1(NC(=O)CN1CCCC1=O)C(F)(F)F (stereo unspecified) | -6 | · | · | · | · | 9
CCn1c(SCC(=O)c2ccc(C)cc2)nnc1-c1ccoc1C | 12 | 35 | 0 | 98* | 0.7 | -14
CCOC(=O)c1[nH]c(C)c(C(=O)Nc2ccccc2C)c1C | · | -11 | 0.4 | 56* | 1.1 | ·
CCSC1(SCC)N=C(N)C2(C#N)C(c3ccccc3)NC(C)=C(C)C12C#N (stereo unspecified) | · | 5 | 0.8 | 17 | 0.9 | ·
Cc1c(NC(=O)c2n[nH]c(=O)c3ccccc23)c(=O)n(-c2ccccc2)n1C | 0 | -27 | 1.2 | -20 | 1.3 | 2
CCn1nc(C)c(NC(=O)c2cc(Br)ccc2Cl)c1C | · | -20 | 1.1 | -5 | 1.2 | ·
CCOC(=O)CCn1nc(-c2ccc(Cl)cc2)cc1N | 6 | 38 | 0.2 | 79* | 0.6 | -5
CCn1nnc(-c2ccccc2NS(=O)(=O)c2ccc(C(=O)OC)cc2)n1 | 15 | 73* | 0 | 98* | 0.3 | -15
Cc1ccc(OCC(=O)Nc2ccc(N3CCCC3)cc2)cc1C | 0 | -12 | 1.1 | -13 | 1.1 | -2
O=C(O)Cn1cc(C(=O)c2ccco2)c2ccccc21 | · | -5 | 1.1 | -7 | 1.1 | ·
O=C(CC(NCCc1ccccc1)C(=O)O)Nc1ccc(O)cc1 (stereo unspecified) | -3 | 2 | 1 | -2 | 1 | 4
CC(C)c1ccc(N2CCN(C(=O)c3ccccc3NC(=O)/C=C\C(=O)O)CC2)cc1 | 6 | 1 | 1 | -5 | 1 | -2
CC(=O)N1CN(CCCn2ccnc2)Cc2c1sc1c2CCCC1 | -19 | 96* | 0.1 | 94* | 0 | 19
CCC(C(=O)NCc1ccccc1OC)n1nc(C)n2c(cc3occc32)c1=O (stereo unspecified) | -6 | 63* | 0.4 | 56* | 0.4 | 4
CC(C)CC(=O)NC(NCC1CCCO1)C(Cl)(Cl)Cl (stereo unspecified) | 5 | 32 | 0.4 | 57* | 0.7 | -8
Cc1ccc(N=N/C(=C\O)C(=O)c2ccncc2)cc1 | 31 | 88* | 0 | 95* | 0.1 | -32
COc1cc(NC(=O)c2ccco2)c(OC)cc1NC(=O)c1cc(OC)c(OC)c(OC)c1 | -3 | 28 | 0.9 | 12 | 0.7 | 6
O=C(Nc1nc(-c2ccccc2)cs1)c1cccc(S(=O)(=O)N2CCN(Cc3ccccc3)CC2)c1 | -5 | 90* | 0.5 | 53* | 0.1 | 2
O=C1C(Cl)=C(NCC2CCCO2)C(=O)N1c1cccc(Cl)c1Cl (stereo unspecified) | -2 | 46 | 0.2 | 82* | 0.5 | 2
O=C(COc1ccc(F)cc1Br)N1CCc2ccccc21 | -10 | -2 | 0.8 | 20 | 1 | 8
Cc1ccccc1NC(=O)C1Cc2ccccc2C(=O)O1 (stereo unspecified) | -9 | 16 | 0.3 | 71* | 0.8 | 4
COC(=O)c1c(NC(=O)CSc2nnc(-c3cccnc3)n2Cc2ccco2)sc(C)c1C | 0 | 85* | 0.2 | 84* | 0.1 | 0
COc1cccc(Nc2c(F)c(F)c(F)c(F)c2C(=O)O)c1 | 12 | 61* | 0.9 | 9 | 0.4 | -6
CCCc1ncc(C(O)c2cccc3ccccc23)n1C (stereo unspecified) | 1 | 40 | 0.4 | 61* | 0.6 | 4
CN1CCC(N(C)CC(=O)Nc2cccc(Oc3ccccc3)c2)CC1 | -11 | -21 | 1.2 | -22 | 1.2 | 9

Screening results (PubChem BioAssay)
